Assay results from the supplement of paper PMC3334620.
In all, about 33,000 sequences were measured (“E-score (-0.5 to 0.5)”: median about -0.035, highest 2% from about 0.34 on). The sample as a whole holds a higher share of the highest values than the screen did.

Each sequence was assayed against T1, Mot3 (UniProt P54785) (assay: PBM E-score (8-mer binding enrichment) (E-score (-0.5 to 0.5)); higher = stronger / more preferred TF binding). Conditions: protein concentration: 200 nM; construct: GST-full length.
T1 sequence: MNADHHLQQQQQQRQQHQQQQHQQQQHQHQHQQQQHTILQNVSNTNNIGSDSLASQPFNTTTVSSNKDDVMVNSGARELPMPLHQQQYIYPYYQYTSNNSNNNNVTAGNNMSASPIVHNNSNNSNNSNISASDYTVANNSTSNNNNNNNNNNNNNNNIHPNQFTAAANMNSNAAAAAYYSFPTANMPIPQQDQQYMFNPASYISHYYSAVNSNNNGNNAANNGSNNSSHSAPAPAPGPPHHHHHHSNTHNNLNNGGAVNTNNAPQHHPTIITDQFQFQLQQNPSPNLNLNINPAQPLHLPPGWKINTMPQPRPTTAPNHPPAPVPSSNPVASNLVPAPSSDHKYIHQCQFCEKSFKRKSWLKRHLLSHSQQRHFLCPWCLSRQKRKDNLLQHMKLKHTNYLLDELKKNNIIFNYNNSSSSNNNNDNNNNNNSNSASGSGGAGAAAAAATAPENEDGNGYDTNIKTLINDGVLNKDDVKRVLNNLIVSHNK
Summary of the method: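 E-scores (a modified Wilcoxon-Mann-Whitney statistic) were assigned by the Universal PBM Analysis Suite to every ungapped eight-base word pooled with its reverse complement. The input came from universal all-10-mer Agilent arrays made double-stranded by primer extension and probed with GST-tagged yeast transcription factors at about 100-200 nM. Fluorescent anti-GST detected bound protein, and masliner normalised the scans.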

| Sequence | PBM E-score |
| --- | --- |
| GGGTAAGA | -0.146 |
| AGGCAACG | 0.485 |
| GTATGCTA | -0.0526 |
| CAGACATG | 0.106 |
| TCCAGGGA | -0.212 |
| CAAAGGAC | -0.189 |
| GAAGGGAA | -0.213 |
| CTTTCCTC | 0.0989 |
| ACCTGTCA | -0.0178 |
| GTACACGA | 0.327 |
| CACGTGTC | 0.183 |
| ACTGTTGG | -0.221 |
| ACGCTCCC | -0.0438 |
| ACCCGTCA | -0.239 |
| ATGTAAGC | 0.267 |
| CTAGCAGC | -0.257 |
| ACGGTGCA | 0.184 |
| GTAGGCAA | 0.49 |
| ATTCTCTC | -0.103 |
| GCCCCCTA | -0.355 |
| ACGCTTCT | -0.0128 |
| AAGTACAT | 0.265 |
| ATAGGTGG | 0.0389 |
| ATAAGGCG | 0.0672 |
| GAATACAA | 0.214 |

| Sequence | PBM E-score |
| --- | --- |
| TAAGGCGA | -0.0665 |
| AACATTTA | 0.244 |
| AAATGCGG | -0.0946 |
| GCATGTAA | 0.41 |
| ACCCCCTA | -0.298 |
| ATACACAT | 0.3 |
| GTAATCCA | 0.225 |
| GTGGATGA | -0.0229 |
| ACCGTGTA | 0.397 |
| AGGCACAA | 0.489 |
| AGGAACCA | 0.419 |
| CCAGGCAG | -0.119 |
| CTAGGATC | -0.0652 |
| AGTCACCG | 0.0455 |
| GGTAGGGA | -0.104 |
| CAATTGAA | -0.0107 |
| CTTAAGGC | 0.314 |
| CACAGAAG | -0.00641 |
| CACGCTGG | -0.0203 |
| GGCACGGA | 0.397 |
| GCATTACA | 0.35 |
| GTCACCTA | -0.0234 |
| ACTGCGCA | -0.17 |
| AAGGCTCA | 0.336 |
| GATGTTAA | 0.268 |

| Sequence | PBM E-score |
| --- | --- |
| AATTACAC | 0.402 |
| ATTACAAT | 0.299 |
| ATGAACGC | 0.145 |
| AGGCAAGA | 0.477 |
| CGCGGAAG | -0.172 |
| CGATAGCA | -0.159 |
| AAGGCAGC | 0.276 |
| ATGAACCG | 0.0149 |
| ATGTAAGG | 0.298 |
| ACAAGGAA | 0.263 |
| AGGAAACA | 0.391 |
| AGTGCCTC | 0.405 |
| CATGTTGA | 0.401 |
| TACCTAGA | 0.252 |
| GTGAAAAA | 0.155 |
| AGTGCCAA | -0.0129 |
| ACCATTAC | 0.168 |
| CGCAGGCC | 0.123 |
| ACTACACG | 0.386 |
| TCCTCCAA | -0.0985 |
| AGGATCGA | -0.0463 |
| ACCTGTTA | 0.167 |
| GAGGCAAC | 0.435 |
| GCCGTGCA | -0.0598 |
| GTAACATA | 0.26 |

| Sequence | PBM E-score |
| --- | --- |
| CAGACCAC | -0.109 |
| CGTAGGCC | -0.0263 |
| CGTGTAGC | 0.228 |
| CCAAGTCG | -0.155 |
| AGGAAACG | 0.339 |
| ATTACAGG | 0.359 |
| AAAGGTAG | -0.135 |
| AGGCGAAC | -0.0626 |
| CGGAAACC | -0.352 |
| CTGTAATA | 0.238 |
| CTCCTTGA | -0.122 |
| CTTTGTAC | 0.193 |
| CAACTGAG | 0.00667 |
| AGTACCTG | 0.378 |
| ATGTTAAT | 0.338 |
| CACAGGTC | -0.272 |
| TAGCTAGA | -0.0751 |
| ATGAGGCC | -0.174 |
| GCCTGTTA | 0.35 |
| AATAACAT | 0.349 |
| AGCGTGAT | -0.153 |
| AACCTGCA | 0.0857 |
| AGGAAAGG | 0.371 |
| ATAGGTAC | 0.406 |
| TCAGGAGA | -0.0813 |

| Sequence | PBM E-score |
| --- | --- |
| AAGTAGGA | 0.2 |
| GTTTTACA | 0.371 |
| GTTACATA | 0.333 |
| CCATGATA | -0.147 |
| ACGTGTAC | 0.343 |
| ATGCACTC | -0.061 |
| CGACTTTC | 0.0333 |
| CCCGCTTC | -0.191 |
| ACGAAAAT | 0.163 |
| CAGGAACC | 0.46 |
| CTGTGTTA | 0.334 |
| AGCTATAA | -0.0249 |
| GCGCAAGC | -0.172 |
| CTCAGGCA | 0.462 |
| GATGTAAC | 0.175 |
| GGCGTGTA | 0.383 |
| AGCGTGCA | 0.092 |
| GACTGCAC | -0.0356 |
| TAATTACA | 0.372 |
| GACAGGAC | -0.231 |
| CACAGACC | 0.0761 |
| GATGTTTA | 0.125 |
| CAGGTAAG | 0.271 |
| AAGGTATA | 0.113 |
| CCTATGTA | 0.348 |

| Sequence | PBM E-score |
| --- | --- |
| GAACTCGC | -0.0603 |
| CAGAAAAC | 0.152 |
| ATCTGCCC | -0.0711 |
| TTACCTAA | 0.285 |
| GCGCGTAA | 0.34 |
| CCCACTGC | -0.32 |
| ACGCGGAG | 0.105 |
| GCACACCA | 0.143 |
| CTAATTAC | 0.289 |
| AAGTAACC | 0.00035 |
| CTGAACAG | -0.0714 |
| CGATGTAG | 0.103 |
| GCACTTAA | 0.133 |
| CGCGAGAC | -0.11 |
| AGAGAATC | -0.0691 |
| ATACAGAT | 0.0248 |
| ACAGGTAT | 0.194 |
| CTTAAAGC | 0.00562 |
| GGTACTCA | 0.0108 |
| AAAGTAGC | -0.0505 |
| AGGGTACC | 0.0598 |
| AAGTGTAG | 0.158 |
| AGTAGGAT | 0.0448 |
| CACAGGCA | 0.482 |
| ACGGTGCG | 0.0148 |

| Sequence | PBM E-score |
| --- | --- |
| CGCGTGCA | 0.0183 |
| ACACCCCG | -0.336 |
| AACATGGA | 0.312 |
| CACAGGCC | 0.0987 |
| AAAAGGAT | 0.157 |
| CGGAGGCC | -0.224 |
| CCTTTACA | 0.392 |
| CTGTATAA | 0.0988 |
| GGGCGTAA | 0.135 |
| CTAAGGTA | 0.226 |
| TGGCAACA | 0.118 |
| GTGGGTAA | -0.0112 |
| ATCAACGC | 0.194 |
| AAACTGAA | 0.0399 |
| GCAGGACC | -0.237 |
| ACATGCGT | 0.341 |
| CTTGAAAG | 0.0362 |
| AGGGGTGG | -0.248 |
| AGATAGTC | -0.0427 |
| CAGGTCGC | -0.225 |
| TCTGGTCA | -0.0723 |
| CAGGTCAG | -0.242 |
